Screening data from PubChem.
Hits are enriched below; roughly 11% of the tested compounds scored in any of these assays.
USP30 block: inhibitors of human USP30 deubiquitinase | Ubiquitin carboxyl-terminal hydrolase 30 (Homo sapiens), Q70CQ3 | purified USP30, Ub-rhodamine cleavage fluorescence | inhibition, % at 25 µM | 47,000 tested, 5.3% active | AID 1645860, 2021
USP17 block: inhibitors of human USP17 deubiquitinase | Ubiquitin carboxyl-terminal hydrolase 17-like protein 5 (Homo sapiens), A8MUK1 | purified USP17, Ub-rhodamine cleavage fluorescence, 3 h | inhibition, % at 50 µM | 47,000 tested, 6.5% active | AID 1645855, 2021
USP28 inh: inhibitors of human USP28 deubiquitinase | AID 1645857, 2021 | 47,000 tested, 3% active | inhibition, % at 25 µM | Ubiquitin carboxyl-terminal hydrolase 28 (Homo sapiens), Q96RU2 | purified USP28, Ub-rhodamine cleavage fluorescence, 30 min
Target sequence (Q96RU2 whole entry, looked up): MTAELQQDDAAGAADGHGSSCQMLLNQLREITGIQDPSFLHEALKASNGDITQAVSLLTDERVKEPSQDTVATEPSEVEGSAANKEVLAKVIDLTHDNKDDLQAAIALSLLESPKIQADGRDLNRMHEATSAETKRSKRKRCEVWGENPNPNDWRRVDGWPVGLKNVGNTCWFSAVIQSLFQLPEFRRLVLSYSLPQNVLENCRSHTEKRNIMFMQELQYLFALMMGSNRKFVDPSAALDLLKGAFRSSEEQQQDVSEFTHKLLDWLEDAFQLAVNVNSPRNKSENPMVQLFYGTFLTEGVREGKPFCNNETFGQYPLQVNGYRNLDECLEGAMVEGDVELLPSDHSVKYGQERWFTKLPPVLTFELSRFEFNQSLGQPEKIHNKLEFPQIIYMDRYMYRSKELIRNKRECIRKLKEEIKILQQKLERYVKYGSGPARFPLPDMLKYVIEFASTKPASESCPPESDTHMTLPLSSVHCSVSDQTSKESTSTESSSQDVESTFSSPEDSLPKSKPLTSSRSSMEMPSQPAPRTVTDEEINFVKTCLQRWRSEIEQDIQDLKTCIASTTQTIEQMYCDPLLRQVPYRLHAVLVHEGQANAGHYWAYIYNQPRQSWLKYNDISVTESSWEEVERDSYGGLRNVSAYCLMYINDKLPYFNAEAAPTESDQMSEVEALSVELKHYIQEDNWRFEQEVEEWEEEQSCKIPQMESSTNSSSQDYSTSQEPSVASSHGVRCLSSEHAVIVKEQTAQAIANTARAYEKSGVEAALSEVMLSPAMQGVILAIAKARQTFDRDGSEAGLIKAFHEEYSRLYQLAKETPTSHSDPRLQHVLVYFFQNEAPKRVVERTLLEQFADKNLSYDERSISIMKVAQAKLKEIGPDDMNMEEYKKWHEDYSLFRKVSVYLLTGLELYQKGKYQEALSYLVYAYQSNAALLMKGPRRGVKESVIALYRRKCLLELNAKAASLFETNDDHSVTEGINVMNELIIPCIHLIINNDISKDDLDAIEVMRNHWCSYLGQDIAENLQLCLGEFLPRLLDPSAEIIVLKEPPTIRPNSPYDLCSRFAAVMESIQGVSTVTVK
Large screens that a line does not name were inactive. Cut-off read from the data, not from the text of the source: active = inhibition above about 30%; inactive = the rest.

O=C(NC1CCCCC1)c1cccc(S(=O)(=O)N2CC(c3ccccc3)CC2=O)c1 (centres undefined)	USP30 block 31
O=C(Nc1ccccc1Cl)c1ccn(COc2ccccc2F)n1	USP30 block 56.8, USP17 block 66.4
Cc1cc(C)c2nc(N3CCCC(C(=O)NCc4cccc(F)c4)C3)sc2c1 (centres undefined)	USP30 block 37
CN(C)c1cc(-n2cnc(C(=O)NCc3ccccc3Cl)c2)ncn1	USP17 block 52
CC1=CN2C(=N)/C(=C/c3cc(C)n(-c4ccc(C)cc4)c3C)C(=O)N=C2S1	none
COc1cccc(CN(C)C(=O)CC(c2ccccc2)c2ccccc2)c1	USP30 block 41 (no result: USP17 block)
CN1C(=O)OC[C@@H]2CCN(C(=O)c3ccc4ccccc4c3)C[C@H]21	none
CC(C)c1ccc(NC(=O)COc2nncc3ccccc23)cc1	USP30 block 33
Cc1cc(C)c(S(=O)(=O)N2CC(c3ccccc3)CC2=O)c(C)c1 (centres undefined)	none
Cc1ccc(C(C(=O)NCc2ccccc2)N(Cc2ccccc2)C(=O)c2ccc3c(c2)OCCO3)cc1 (centres undefined)	none
O=S(=O)(c1ccc2c(c1)OCCO2)N1CCC(N2CCCCC2)CC1	none
CCOC(=O)c1[nH]c2c(c1Cc1ccccc1)C(=O)CC(C)(C)C2	USP17 block 42
COc1cc2c(cc1OC)-c1c(c(C(=O)N3CCN(C)CC3)nn1-c1ccc(F)cc1)C2	none
CN(C)C(=O)c1ccc(OC2CCN(C(=O)c3cccc(F)c3)CC2)nc1	none
CCOc1cc(C2Nc3ccccc3C(=O)N2c2ccc3c(c2)OCO3)ccc1O (centres undefined)	none
COCCn1c(SCC(=O)Nc2ccccc2C(F)(F)F)nnc1-c1c[nH]c2ccccc12	none
COCCNC(=O)CN1C(=O)c2ccccc2Sc2ccc(C(=O)N3CCCC3)cc21	none
Cc1c(C(=O)N2CCCN(S(=O)(=O)c3ccc(F)cc3)CC2)oc2ccc(F)cc12	none
N#Cc1ccc(NCC(=O)Nc2ccc3c(c2)OCCO3)cc1	none
O=C(COC(=O)C(c1ccccc1)c1ccccc1)NCc1ccccc1	USP30 block 33.7
CC1=C(c2ccc(C)c(C)c2)S(=O)(=O)NC1=NCC(=O)NCCCc1ccccc1	USP17 block 50.5
Cc1cc(=O)oc2cc(NC(=O)c3ccc4c(=O)n5c(nc4c3)CCCC5)ccc12	none
Cc1cccc(CN2CCC3(CC2)CN(c2cncnc2)C(=O)CO3)n1	none
O[C@H]1[C@H](O)[C@H](Oc2cccc(F)c2)CC[C@H]1NCc1ccccn1	none
Cn1ccnc1CN1CCC([C@@H]2OC(C)(C)C3CC2[C@](C)(O)[C@@H](O)C3)CC1 (some centres undefined)	USP30 block 32.4 (no result: USP17 block)
CCn1c(SCC(=O)c2c(C)[nH]c3ccccc23)nnc1-c1ccc2c(c1)OCCO2	USP30 block 53.1, USP17 block 66.9, USP28 inh 41.0
O=C1CC(c2nc3ccccc3n2Cc2ccccc2)CN1Cc1ccccc1 (centres undefined)	none
O=S(=O)(c1ccc(Cl)cc1)N1CCCC(c2nnc3ccccn23)C1 (centres undefined)	none
NC(=O)c1nc(-c2cccc(O)c2)nc2c1[nH]c(=O)n2-c1ccccc1	none
COc1cccc(-c2noc(-c3occc3Br)n2)c1	USP17 block 40
Cc1nn(-c2ccccc2)cc1-c1noc(C(=O)NCCCc2ccccc2)n1	USP30 block 32
Nc1c(-c2cccc(Cl)c2)cnn1-c1ccc(C(=O)O)cc1	none
COc1cccc(CNC(=O)CCC(=O)N2CCOc3ccccc32)c1OC	none
COc1ccc(NS(=O)(=O)c2ccccc2C(F)(F)F)cc1S(=O)(=O)N1CCOCC1	none
Cc1c(-c2ccccc2)oc2c(C(=O)OCC(=O)Nc3ccccc3F)cccc2c1=O	USP17 block 67
CS(=O)(=O)c1ccccc1C(=O)NCCC(c1ccccc1)c1ccccc1	none
COc1ccccc1NC(=O)c1cnc2c(c1)c(=O)n(C)c(=O)n2-c1ccccc1	none
Cc1ccc(O)c(NC(=O)c2cc(C(C)C)on2)c1	none
CCN1Cc2c(C(=O)N3CCCCC3C)ncn2-c2ccccc2S1(=O)=O (centres undefined)	none
CCn1c(C)nc2cc(-c3nnc(N4CCOCC4)n3-c3ccccc3)ccc21	none
CC[C@@H](C(=O)[C@@H](C)[C@@H](O)[C@H](C)CCc1ccc(C)c(O)c1C(=O)O)[C@@H]1O[C@](CC)([C@H]2CC[C@](O)(CC)[C@H](C)O2)C[C@@H]1C	USP30 block 59.6, USP17 block 56.4
COc1cccc(C2CC(=O)Nc3n[nH]c(C)c32)c1OCc1ccccc1F (centres undefined)	none
COc1ccc(CNC(=O)Cc2ccc3ccccc3c2)cc1OC	none
O=S(=O)(C1CC1)N1CCc2[nH]nc(-c3ccc(F)cc3)c2C1	none
COc1ccc(NC(=O)c2nnn(-c3ccccc3)c2C)cc1OC	USP28 inh 56
O=C(Cc1ccc([N+](=O)[O-])cc1)Nc1ccc(N2CCCCC2)cc1	none
CS(=O)(=O)N1CCCc2cc(C(=O)NCc3ccc4c(c3)OCO4)ccc21	none
COc1cccc(Nc2cc(C(=O)Nc3ccccc3)ccn2)c1	USP17 block 36.1
O=C(/C=C/C=C/C=C/C1CCCCC1)NC1=C[C@@](O)(/C=C/C=C/C=C/C(=O)NC2=C(O)CCC2=O)[C@@H]2O[C@@H]2C1=O	USP17 block 68, USP28 inh 75
COc1ccc(NC(=O)C2CCN(c3cncnc3N(C)C)CC2)cc1OC	USP28 inh 72.2
Cc1ccc(S(=O)(=O)N2CCCN(C(=O)c3oc4ccccc4c3C)CC2)cc1	USP30 block 33.3
CCOC(=O)N1CCN(C(=O)[C@H](C)NC(=O)c2cc3c(OC)c(OC)ccc3[nH]2)CC1	none
CCn1cc(C(=O)NC2CCCCCC2)c(S(=O)(=O)N2CCCCC2)n1	none
c1ccc(-c2cc3nc(NCCc4ccncc4)ccn3n2)cc1	none
COc1ccc(CCNC(=O)c2cc3ccccc3s2)cc1OC	USP28 inh 86
COc1ccc(CC(=O)Nc2cc(=O)[nH]c3nc(-c4ccccc4C)nn23)cc1	none
c1ccc(CSc2ncnc3c2nnn3Cc2ccccc2)cc1	none
CCCCN(C)C(=O)Cn1c(C2CC(=O)N(Cc3ccc(F)cc3)C2)nc2ccccc21 (centres undefined)	USP17 block 48
